AmpC inh detg: blocks E. coli AmpC beta-lactamase in detergent assay | Potency, µM (doses to about 114 µM), actives largely listed as inhibitors | AmpC hydrolysis of nitrocefin, absorbance 480 nm, 0.01% Triton | P00811 | actives 0.041% (n = 370,000); further: nearly all actives have a fitted effect of over 25% in size
Target sequence (P00811 whole entry, looked up): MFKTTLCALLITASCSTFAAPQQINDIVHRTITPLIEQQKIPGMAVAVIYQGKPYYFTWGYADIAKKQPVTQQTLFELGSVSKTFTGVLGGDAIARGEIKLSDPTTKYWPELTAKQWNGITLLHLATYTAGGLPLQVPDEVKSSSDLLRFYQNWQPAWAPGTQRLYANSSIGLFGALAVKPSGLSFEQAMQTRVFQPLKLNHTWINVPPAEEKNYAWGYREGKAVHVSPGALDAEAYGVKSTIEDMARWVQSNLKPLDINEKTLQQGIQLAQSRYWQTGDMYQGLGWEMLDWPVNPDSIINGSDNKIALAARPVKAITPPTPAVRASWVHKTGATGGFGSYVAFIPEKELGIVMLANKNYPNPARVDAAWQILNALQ
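AmpC (5.3 nM in the dispensed reagent) in 20 mM phosphate pH 7.0 with 0.01% (detergent screen) or 0.0001% Triton X-100 was preincubated with compounds for 15 min at room temperature. Nitrocefin was then added from an 800 uM solution, and hydrolysis was followed at 480 nm.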
Shiga inhibitor: inhibitors of Shiga toxin in Vero cells; Vero cells, Shiga toxin protein synthesis inhibition reporter; inhibition, % at 38.7 µM; actives 9.2% (n = 290,000); in the data active means inhibition mostly above about 28%, no sharp cut-off; inactive means mostly below about 43%
AmpC no deterg: blocks E. coli AmpC beta-lactamase in detergent-free assay. P00811. AmpC nitrocefin hydrolysis, absorbance 480 nm, 0.0001% Triton. Potency, µM (series often up to 57.1 µM), usual class: inhibitors. actives 0.52% (n = 330,000). AID 485341; further: nearly all actives have a fitted effect of over 20% in size
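AmpC (5.3 nM in the dispensed reagent) in 20 mM phosphate pH 7.0 with 0.01% (detergent screen) or 0.0001% Triton X-100 was preincubated with compounds for 15 min at room temperature. Nitrocefin was then added from an 800 uM solution, and hydrolysis was followed at 480 nm.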
Cycloheximide cs: counter-screen hit for Shiga toxin inhibitors, cycloheximide | actives 12% (n = 300,000) | max response, % | cell reporter, cycloheximide protein synthesis inhibition counterscreen | AID 2314; in the data active means max response mostly above about 13%, no sharp cut-off; inactive means mostly below about 14%; further: read at 38.3 µM for the half of the compounds with a filed dose
NS1 inh: influenza NS1 inhibition | Potency, µM (top dose mostly 46.1 µM) | actives 0.4% (n = 270,000) | AID 2326; calls by dose curve; further: actives are rising curves; nearly all actives have a fitted effect of over 50% in size
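S. cerevisiae expressing influenza A NS1, grown in glucose, washed, then diluted 1:100 into pH 6.0 -URA galactose medium with 23 nl compound. Growth recovery read as OD600; NS1-free strain serves as control.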
Each line names hits and unclear results; the compound was inactive in the other large screens. This is one part of a sample in which hits are shown more often than they occur. Unless noted, the call rests on the fitted dose curve; in most records, active means well fitted curve in the direction sought with a large enough effect; inconclusive means small, poorly fitted or top-dose-only effect, or another doubt; inactive means no such curve, though single readings can be large; an effect the other way counts as inactive or inconclusive.

CCOC(=O)c1sc(NC(=O)C2CC2)cc1C	Shiga inhibitor 38.2, Cycloheximide cs 15.3
CSc1ccccc1OCc1cc(C(=O)N2CCN3CCCC3C2)no1 (stereo not drawn)	Cycloheximide cs 15
Cc1cccc(C(=O)NC(=S)N2CCN(C(=S)NC(=O)c3cccc(C)c3)CC2)c1	none
O=c1c2ccccc2nc(SCc2ccccc2)n1Cc1ccco1	Cycloheximide cs 36
O=C(NC(=S)Nc1ccccc1[N+](=O)[O-])c1cncc(Br)c1	none
C[C@H](NC(c1cccc2nc(O)c(O)nc12)P(=O)(O)O)c1ccc(Br)cc1 (stereo partly drawn)	none (no result: AmpC inh detg, AmpC no deterg, NS1 inh)
CC(C)Cn1cnc2c(SCc3ccc(Cl)cc3Cl)nc(N)nc21	none (no result: AmpC inh detg, Shiga inhibitor, AmpC no deterg, Cycloheximide cs)
COc1ccc(NC(=O)c2c(NC(=O)C(F)(F)F)sc3c2CCCCC3)cc1	none (no result: Shiga inhibitor, AmpC no deterg, Cycloheximide cs, NS1 inh)
O=C(Nc1ccon1)Nc1cccc(Cl)c1Cl	Cycloheximide cs 9.6
COc1cc(NC(=O)Cn2ccc3ccccc3c2=O)cc(OC)c1OC	none (no result: Shiga inhibitor, AmpC no deterg, Cycloheximide cs, NS1 inh)
CC1=NN(c2ccc(C(=O)O)cc2)C(=O)/C1=C\c1ccc(OC(=O)c2cccs2)cc1	Cycloheximide cs 16 (no result: NS1 inh)
C/C(N)=C(/C#N)C(=O)COC(=O)c1cc(C)n(-c2ccc(F)cc2)c1C	Shiga inhibitor 96, Cycloheximide cs 72
Cc1cccc(C)c1OCCCCN1CCCCC1	AmpC inh detg inconclusive
CCOc1ccc(N(CC(=O)NCc2ccc(OC)cc2)S(C)(=O)=O)cc1	Shiga inhibitor 55.6, Cycloheximide cs 33.6
COc1cc(/C=N/OCC(=O)Nc2cc(C)on2)ccc1OCc1ccccc1	Shiga inhibitor 104, Cycloheximide cs 18
O=C(NCCCCc1ccccc1)c1cccc(Br)c1	Cycloheximide cs 15
C(=C\c1nc2ccccc2[nH]1)/c1ccccc1	Shiga inhibitor 68, Cycloheximide cs 21
COC(=O)CCC(=O)NNC(=O)CCCOc1ccc(Cl)cc1Cl	none
O=C(COC(=O)c1c2c(nc3ccccc13)CCN(Cc1ccccc1)C2)Nc1c(F)cccc1F	none
N/C(=N\N=C/c1ccc(Br)cc1)N/N=C\c1ccc(Br)cc1	none
O=C(c1ccccc1-n1cccn1)N1CCc2c([nH]c3ccccc23)C1c1ccccn1 (stereo not drawn)	Cycloheximide cs 11
Cn1nc(OC(=O)Nc2ccc(Cl)cc2)cc1C(F)(F)F	Cycloheximide cs 17
COc1cc(OC)c(OC)cc1/C=C1\CCC(C2CCCC2)C1=O (stereo not drawn)	none (no result: NS1 inh)
CCOc1ncccc1C(=O)Nc1ccc2c(C)cc(=O)oc2c1	none
COc1ccc(O)c(C2=Nc3ccccc3N=C(c3cccs3)C2)c1	AmpC inh detg inconclusive, Cycloheximide cs 16
CCOC(=O)Nc1ccc2c(COC(=O)c3ccccc3O)cc(=O)oc2c1	Shiga inhibitor 76, Cycloheximide cs 27
O=C(COc1ccccc1)N=C1SC2CS(=O)(=O)CC2N1c1ccccc1 (stereo not drawn)	AmpC inh detg inconclusive
Cc1ccc2nc(-c3ccc(N4C(=O)CC(N5CCN(CCO)CC5)C4=O)cc3)sc2c1 (stereo not drawn)	Shiga inhibitor 67.9, Cycloheximide cs 37.3
CC(C)N(Cc1ccccc1)S(=O)(=O)c1n[nH]c(C(C)(C)C)n1	none (no result: AmpC inh detg, Shiga inhibitor, AmpC no deterg, Cycloheximide cs)
COc1cc(C(=O)NC(=S)N(CCC#N)Cc2cccnc2)cc(OC)c1OC	none (no result: AmpC inh detg, Shiga inhibitor, Cycloheximide cs, NS1 inh)
Cc1ccc(/C=N/Nc2cccc(C(=O)O)c2)s1	Shiga inhibitor 126.1, Cycloheximide cs 86.2
Cc1ccc(S(=O)(=O)N(CCc2ccccc2)CC(=O)Nc2cc(C)ccc2C)cc1	none (no result: Shiga inhibitor, AmpC no deterg, Cycloheximide cs, NS1 inh)
COc1ccc(NC(=O)c2[nH]nc3c2CSc2ccccc2-3)c(OC)c1	none (no result: Shiga inhibitor, AmpC no deterg, Cycloheximide cs, NS1 inh)
C=C1C[C@]2(O)[C@@]3(C)CCC(=O)C(C)(C)C3=C(O)C(=O)[C@@]2(C)[C@@H]2C(=O)O[C@@](C)(C(=O)OC)C(=O)[C@@]12C	Shiga inhibitor 64, Cycloheximide cs 26
Cc1cccc(NC(=O)CSc2c(C)cnc3c2c(=O)n(C)c(=O)n3C)c1C	none (no result: Shiga inhibitor, AmpC no deterg, Cycloheximide cs, NS1 inh)
CC(C)(C)c1ccc(-c2cc(C(=O)NNC(=O)Nc3ccccc3)c3ccccc3n2)cc1	Cycloheximide cs 22.4
CCC(=O)C1CCCN(C(=O)CCc2nnc(-c3ccc(C(C)=O)s3)o2)C1 (stereo not drawn)	Shiga inhibitor 98, Cycloheximide cs 40
COc1ccc(S(=O)(=O)Nc2ncccn2)cc1	none
COc1ccc(Cl)cc1C(=O)NNC(=O)c1cccs1	none (no result: AmpC inh detg, Shiga inhibitor, Cycloheximide cs, NS1 inh)
CC(=O)Nc1ccc(-c2csc(NC(=O)C3CC(=O)N(c4ccc5c(c4)OCCO5)C3)n2)cc1 (stereo not drawn)	none
CCOC(=O)c1c(NC(=O)CSc2nnc(C)s2)sc2c1CCC(C)C2 (stereo not drawn)	none
O[C@@H]1CCN2Cc3ccccc3N=C12	none (no result: AmpC inh detg, AmpC no deterg, NS1 inh)
CSC(=CC(=O)c1ccc(F)cc1)SC	Cycloheximide cs 26
Clc1cc2nc(-c3cccnc3Cl)[nH]c2cc1Cl	Shiga inhibitor 105, Cycloheximide cs 29
Cc1cc(NC(=O)COc2cccc(C)c2C)no1	AmpC inh detg inconclusive, Shiga inhibitor 60, AmpC no deterg inconclusive, Cycloheximide cs 28
Cc1nn(C)c(C)c1CN(C(=O)C1CCC(=O)N(C2CCCCCC2)C1)C(C)C (stereo not drawn)	Cycloheximide cs 31.2
CCOC(=O)C1(Cc2ccc(OC)cc2)CCN(C(=O)CCc2cnccn2)CC1	Cycloheximide cs 13.6
O=C(NN=C(c1ccccc1)c1ccccn1)c1ccccc1	none (no result: AmpC inh detg, Shiga inhibitor, Cycloheximide cs, NS1 inh)
COc1cccc(C(=O)NCCC2=CCCCC2)c1OC	AmpC inh detg inconclusive, Shiga inhibitor 108, Cycloheximide cs 33
COCCCNC(=O)CSc1nc2cc3c(cc2c(=O)n1CCCCCC(=O)NCc1ccc(OC)cc1)OCO3	none (no result: Shiga inhibitor, AmpC no deterg, Cycloheximide cs, NS1 inh)
CCN(C[C@H]1N[C@@](CC)(C(=O)OC)[C@H]2C(=O)N(C)C(=O)[C@@H]12)C(=O)c1ccc(C(C)(C)C)cc1	none (no result: AmpC inh detg, Shiga inhibitor, Cycloheximide cs, NS1 inh)
CC(=O)Nc1ccc(NC(=S)NC(=O)/C=C/c2ccc(Cl)cc2)cc1	none (no result: NS1 inh)
COc1ccc(-c2nc3c4ccccc4[nH]c(=O)n3n2)cc1	Shiga inhibitor 55, Cycloheximide cs 24 (no result: AmpC no deterg)
CC1(C)CC(=O)C(N=Nc2cccc([N+](=O)[O-])c2)=C(O)C1	Shiga inhibitor 63, Cycloheximide cs 45
CCOC(=O)CSc1nc2ccccc2c(=O)n1NC(=O)c1ccccc1	Shiga inhibitor 66, Cycloheximide cs 37
Cc1ccc(C)c(OCc2cc(C(=O)N3CCN(C(=O)c4ccco4)CC3)no2)c1	Shiga inhibitor 78, Cycloheximide cs 42
CC(C)C[C@@H](CSc1ccc(Br)cc1)N1CCN(CCc2ccccc2)CCC1=O	none
O=C(CCc1nc2ccccc2c(=O)[nH]1)N1CCN(c2ccc(F)cc2)CC1	none
CCOC(=O)c1c(C)[nH]c(=S)c(C#N)c1-c1ccc(Cl)cc1	AmpC no deterg 28µM, NS1 inh inconclusive
CC1CCN(c2nc3ccccc3nc2C(F)(F)F)CC1	none (no result: Shiga inhibitor, AmpC no deterg, Cycloheximide cs, NS1 inh)
COc1ccc2nc(/N=C/c3c(C)[nH]n(-c4ccc(C)cc4)c3=O)sc2c1	Cycloheximide cs 17
CCCc1cc(=O)[nH]c(Nc2ccc3c(c2)OCCO3)n1	AmpC inh detg inconclusive, Shiga inhibitor 42, Cycloheximide cs 36 (no result: NS1 inh)
Cc1cc2nc(-c3ccc(OCc4ccccc4)cc3)cc(C(F)(F)F)n2n1	none (no result: Shiga inhibitor, AmpC no deterg, Cycloheximide cs, NS1 inh)
c1ccc2c(CCNc3ncnc4nc[nH]c34)cccc2c1	Shiga inhibitor active, Cycloheximide cs 31
COc1ccc(/C=N/N=C(\N)c2nonc2N)cc1OC	Shiga inhibitor 108.1, Cycloheximide cs 31.0 (no result: NS1 inh)
